From publication PMC5540273 (PLoS ONE, 2017)
Values joined by “and” are separate entries in the source; they are usually repeats but may differ in a detail not shown here. Equal values may be shown once. Read-outs that look alike come from different tables or passages of the source.

Experiments:
HUNK = settings: concentration: 1 μM, replicates: in singlicate; n = 1
ICK = settings: n = 1
IGF1R = settings: n = 1
IKK-alpha = system: T1, IKK-alpha; settings: n = 1
T1 construct: gene CHUK

IKK-beta = system: T2, IKK-beta; settings: n = 1
T2 construct: gene IKBKB

IKK-epsilon = system: T3, IKK-epsilon; settings: n = 1
T3 construct: gene IKBKE

INSRR = settings: n = 1
INSR = settings: n = 1
IRAK1 = settings: n = 1
IRAK3 = settings: concentration: 1 μM, replicates: in singlicate; n = 1
IRAK4 = settings: n = 1
ITK = settings: n = 1
[1] = system: JAK1(JH1domain-catalytic); settings: n = 1
[2] = system: JAK1(JH2domain-pseudokinase); settings: concentration: 1 μM, replicates: in singlicate; n = 1
[3] = system: JAK2(JH1domain-catalytic); settings: n = 1
[4] = system: JAK3(JH1domain-catalytic); settings: concentration: 1 μM, replicates: in singlicate; n = 1
JNK1 = system: T4, JNK1; settings: n = 1
T4 construct: gene MAPK8

JNK2 = system: T5, JNK2; settings: n = 1
T5 construct: gene MAPK9

JNK3 = system: T6, JNK3; settings: n = 1
T6 construct: gene MAPK10

KIT-autoinhibited = settings: n = 1
[5] = concentration: 1 μM, replicates: in singlicate
[6] = concentration: 1 μM,replicates: in singlicate, 1 µM
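Also: KINOMEscan kinase panel screen.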

For `Cc1ccccc1-n1cnc2c(N)ncnc21` [SKF-97510], the “%Inh” value (HUNK) was 1%, the “%Inh” value (ICK; [5]) was 0% and the “%Inh” value (IGF1R; [5]) was 0%. For the same compound, the “%Inh” value (IKK-alpha; [5]) was 0%, the “%Inh” value (IKK-beta; [5]) was 0% and the “%Inh” value (IKK-epsilon; [5]) was 0%. For the same compound, the “%Inh” value (INSRR; [5]) was 0%, the “%Inh” value (INSR; [5]) was 0% and the “%Inh” value (IRAK1; [5]) was 0%. For the same compound, the “%Inh” value (IRAK3) was 0%, the “%Inh” value (IRAK4; [5]) was 0% and the “%Inh” value (ITK; [5]) was 1%. The “%Inh” value [1, 5] was 5%, the “%Inh” value [2] was 0% and the “%Inh” value [3, 5] was 0%. The “%Inh” value [4] was 0%, the “%Inh” value (JNK1; [5]) was 0% and the “%Inh” value (JNK2; [5]) was 0%. The “%Inh” value (JNK3; [5]) was 0% and the “%Inh” value (KIT-autoinhibited; [5]) was 0%.

With `Cl.Oc1ccc(-c2nc(-c3ccccc3)[nH]c2-c2ccncc2)cc1` [SB-428218] the “%Inh” value (HUNK) was 42%, the “%Inh” value (ICK; [5]) was 3% and the “%Inh” value (IGF1R; [5]) was 8%. For the same compound, the “%Inh” value (IKK-alpha; [5]) was 0%, the “%Inh” value (IKK-beta; [5]) was 0% and the “%Inh” value (IKK-epsilon; [5]) was 12%. The “%Inh” value (INSRR; [5]) was 0%, the “%Inh” value (INSR; [5]) was 3% and the “%Inh” value (IRAK1; [5]) was 33%. For the same compound, the “%Inh” value (IRAK3) was 0%, the “%Inh” value (IRAK4; [5]) was 18% and the “%Inh” value (ITK; [5]) was 10%. The “%Inh” value [1, 5] was 4%, the “%Inh” value [2] was 36% and the “%Inh” value [3, 5] was 0%. For the same compound, the “%Inh” value [4] was 0%, the “%Inh” value (JNK1; [5]) was 2% and the “%Inh” value (JNK2; [5]) was 0%. The “%Inh” value (JNK3; [5]) was 0% and the “%Inh” value (KIT-autoinhibited; [5]) was 18%.

`Cc1cccc(-c2nc(Nc3cccc(C(N)=O)c3)c3ccccc3n2)n1` [GW876019] was tested, and the “%Inh” value (HUNK) was 44%, the “%Inh” value (ICK; [5]) was 0% and the “%Inh” value (IGF1R; [5]) was 4%. The “%Inh” value (IKK-alpha; [5]) was 0%, the “%Inh” value (IKK-beta; [5]) was 0% and the “%Inh” value (IKK-epsilon; [5]) was 0%. The “%Inh” value (INSRR; [5]) was 0%, the “%Inh” value (INSR; [5]) was 0% and the “%Inh” value (IRAK1; [5]) was 14%. The “%Inh” value (IRAK3) was 10%, the “%Inh” value (IRAK4; [5]) was 4% and the “%Inh” value (ITK; [5]) was 8%. For the same compound, the “%Inh” value [1, 5] was 0%, the “%Inh” value [2] was 78% and the “%Inh” value [3, 5] was 12%. For the same compound, the “%Inh” value [4] was 15%, the “%Inh” value (JNK1; [5]) was 0% and the “%Inh” value (JNK2; [5]) was 0%. The “%Inh” value (JNK3; [5]) was 0% and the “%Inh” value (KIT-autoinhibited; [5]) was 10%.

`Cc1ccc(C(=O)Nc2ccc(Nc3ccnc4cc(-c5ccccn5)ccc34)cc2O)cc1.Cl` [GW440146] was tested, and the “%Inh” value (HUNK) was 23%, the “%Inh” value (ICK; [5]) was 0% and the “%Inh” value (IGF1R; [5]) was 18%. For the same compound, the “%Inh” value (IKK-alpha; [5]) was 0%, the “%Inh” value (IKK-beta; [5]) was 0% and the “%Inh” value (IKK-epsilon; [5]) was 16%. The “%Inh” value (INSRR; [5]) was 0%, the “%Inh” value (INSR; [5]) was 1% and the “%Inh” value (IRAK1; [5]) was 28%. The “%Inh” value (IRAK3) was 3%, the “%Inh” value (IRAK4; [5]) was 9% and the “%Inh” value (ITK; [5]) was 0%. For the same compound, the “%Inh” value [1, 5] was 16%, the “%Inh” value [2] was 0% and the “%Inh” value [3, 5] was 5%. For the same compound, the “%Inh” value [4] was 0%, the “%Inh” value (JNK1; [5]) was 5% and the “%Inh” value (JNK2; [5]) was 15%. For the same compound, the “%Inh” value (JNK3; [5]) was 0% and the “%Inh” value (KIT-autoinhibited; [5]) was 17%.

`Fc1cc(Cl)ccc1Nc1ccnc2cc(-c3ccc(CN4CCCCC4)o3)ccc12` [GW560116] was tested, and the “%Inh” value (HUNK) was 9%, the “%Inh” value (ICK; [5]) was 0% and the “%Inh” value (IGF1R; [5]) was 24%. For the same compound, the “%Inh” value (IKK-alpha; [5]) was 0%, the “%Inh” value (IKK-beta; [5]) was 0% and the “%Inh” value (IKK-epsilon; [5]) was 20%. The “%Inh” value (INSRR; [5]) was 0%, the “%Inh” value (INSR; [5]) was 0% and the “%Inh” value (IRAK1; [5]) was 22%. For the same compound, the “%Inh” value (IRAK3) was 0%, the “%Inh” value (IRAK4; [5]) was 0% and the “%Inh” value (ITK; [5]) was 2%. The “%Inh” value [1, 5] was 11%, the “%Inh” value [2] was 0% and the “%Inh” value [3, 5] was 24%. The “%Inh” value [4] was 0%, the “%Inh” value (JNK1; [5]) was 0% and the “%Inh” value (JNK2; [5]) was 1%. The “%Inh” value (JNK3; [5]) was 0% and the “%Inh” value (KIT-autoinhibited; [5]) was 0%.

With `C[C@@H]1CCCCN1c1cc(-c2ccc3c(N)n[nH]c3c2)nc(N)n1` [GSK2258759] the “%Inh” value (HUNK) was 0%, the “%Inh” value (ICK; [5]) was 11% and the “%Inh” value (IGF1R; [5]) was 4%. For the same compound, the “%Inh” value (IKK-alpha; [5]) was 0%, the “%Inh” value (IKK-beta; [5]) was 7% and the “%Inh” value (IKK-epsilon; [5]) was 43%. For the same compound, the “%Inh” value (INSRR; [5]) was 0%, the “%Inh” value (INSR; [5]) was 6% and the “%Inh” value (IRAK1; [5]) was 4%. The “%Inh” value (IRAK3) was 0%, the “%Inh” value (IRAK4; [5]) was 0% and the “%Inh” value (ITK; [5]) was 0%. The “%Inh” value [1, 5] was 8%, the “%Inh” value [2] was 0% and the “%Inh” value [3, 5] was 0%. The “%Inh” value [4] was 0%, the “%Inh” value (JNK1; [5]) was 0% and the “%Inh” value (JNK2; [5]) was 10%. The “%Inh” value (JNK3; [5]) was 0% and the “%Inh” value (KIT-autoinhibited; [5]) was 0%.

With `Cc1csc(-c2nc(Nc3ccncc3)c3ccccc3n2)n1` [GW869640] the “%Inh” value (HUNK) was 0%, the “%Inh” value (ICK; [5]) was 33% and the “%Inh” value (IGF1R; [5]) was 14%. The “%Inh” value (IKK-alpha; [5]) was 48%, the “%Inh” value (IKK-beta; [5]) was 41% and the “%Inh” value (IKK-epsilon; [5]) was 0%. For the same compound, the “%Inh” value (INSRR; [5]) was 11%, the “%Inh” value (INSR; [5]) was 2% and the “%Inh” value (IRAK1; [5]) was 12%. The “%Inh” value (IRAK3) was 0%, the “%Inh” value (IRAK4; [5]) was 0% and the “%Inh” value (ITK; [5]) was 11%. For the same compound, the “%Inh” value [1, 5] was 0%, the “%Inh” value [2] was 74% and the “%Inh” value [3, 5] was 53%. The “%Inh” value [4] was 9%, the “%Inh” value (JNK1; [5]) was 54% and the “%Inh” value (JNK2; [5]) was 16%. The “%Inh” value (JNK3; [5]) was 15% and the “%Inh” value (KIT-autoinhibited; [5]) was 24%.

For `CSc1nn2c(=O)cc(N3CCOCC3)nc2n1Cc1cccc(C(F)(F)F)c1C` [GSK2363608], the “%Inh” value (HUNK) was 0%, the “%Inh” value (ICK; [6]) was 0% and 12% and the “%Inh” value (IGF1R; [6]) was 0% and 7%. The “%Inh” value (IKK-alpha; [6]) was 2% and 3%, the “%Inh” value (IKK-beta; [6]) was 26% and 22% and the “%Inh” value (IKK-epsilon; [6]) was 0% and 13%. The “%Inh” value (INSRR; [6]) was 0% and 8%, the “%Inh” value (INSR; [6]) was 6% and 0% and the “%Inh” value (IRAK1; [6]) was 5% and 21%. The “%Inh” value (IRAK3) was 0%, the “%Inh” value (IRAK4; [6]) was 12% and 18% and the “%Inh” value (ITK; [6]) was 2% and 12%. For the same compound, the “%Inh” value [1, 6] was 13% and 30%, the “%Inh” value [2] was 0% and the “%Inh” value [3, 6] was 100% and 0%. The “%Inh” value [4] was 0%, the “%Inh” value (JNK1; [6]) was 2% and 16% and the “%Inh” value (JNK2; [6]) was 15% and 5%. For the same compound, the “%Inh” value (JNK3; [6]) was 7% and 3% and the “%Inh” value (KIT-autoinhibited; [6]) was 2% and 0%.

In the case of `O=c1cc(N2CCOCC2)nc2n(Cc3cccc(Cl)c3Cl)ccn12` [GSK2286295], the “%Inh” value (HUNK) is reported as 0%, the “%Inh” value (ICK; [5]) is reported as 3% and the “%Inh” value (IGF1R; [5]) is reported as 12%. For the same compound, the “%Inh” value (IKK-alpha; [5]) was 0%, the “%Inh” value (IKK-beta; [5]) was 25% and the “%Inh” value (IKK-epsilon; [5]) was 10%. The “%Inh” value (INSRR; [5]) was 0%, the “%Inh” value (INSR; [5]) was 5% and the “%Inh” value (IRAK1; [5]) was 0%. The “%Inh” value (IRAK3) was 3%, the “%Inh” value (IRAK4; [5]) was 0% and the “%Inh” value (ITK; [5]) was 4%. For the same compound, the “%Inh” value [1, 5] was 17%, the “%Inh” value [2] was 0% and the “%Inh” value [3, 5] was 0%. The “%Inh” value [4] was 0%, the “%Inh” value (JNK1; [5]) was 1% and the “%Inh” value (JNK2; [5]) was 30%. The “%Inh” value (JNK3; [5]) was 15% and the “%Inh” value (KIT-autoinhibited; [5]) was 0%.

`Cc1cccc(-c2nc(C)cc(Nc3ccncc3)n2)n1` [GSK257997] was tested, and the “%Inh” value (HUNK) was 7%, the “%Inh” value (ICK; [5]) was 0% and the “%Inh” value (IGF1R; [5]) was 5%. For the same compound, the “%Inh” value (IKK-alpha; [5]) was 0%, the “%Inh” value (IKK-beta; [5]) was 13% and the “%Inh” value (IKK-epsilon; [5]) was 12%. The “%Inh” value (INSRR; [5]) was 0%, the “%Inh” value (INSR; [5]) was 3% and the “%Inh” value (IRAK1; [5]) was 0%. The “%Inh” value (IRAK3) was 0%, the “%Inh” value (IRAK4; [5]) was 1% and the “%Inh” value (ITK; [5]) was 12%. For the same compound, the “%Inh” value [1, 5] was 13%, the “%Inh” value [2] was 0% and the “%Inh” value [3, 5] was 0%. For the same compound, the “%Inh” value [4] was 0%, the “%Inh” value (JNK1; [5]) was 4% and the “%Inh” value (JNK2; [5]) was 43%. The “%Inh” value (JNK3; [5]) was 32% and the “%Inh” value (KIT-autoinhibited; [5]) was 0%.
